Tau fluor counter – counter-screen for tau fibril formation inhibitors; Potency, µM (titrated, usually from 57.7 µM), for the others: at the highest dose activity change, negative = decrease; tau K18 P301L Alexa594 fluorescence, heparin fibrillization; 0.93% of 280,000 active; AID 1463; active = well fitted curve in the direction sought with a large enough effect; inconclusive = small, poorly fitted or top-dose-only effect, or another doubt; inactive = no such curve, though single readings can be large; an effect the other way counts as inactive or inconclusive; also: nearly all actives have a fitted effect of over 55% in size
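Human K18 P301L tau (15 uM unlabeled plus 0.24 uM Alexa 594-labeled, final) in 100 mM sodium acetate pH 7 was mixed with compound and 20 uM heparin and incubated 6 hr at 37 C.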
Tau fibril FP – tau fibrillization inhibition (FP); K18 P301L tau heparin fibrillization, Alexa594 FP, 6 h; Potency, µM (titrated, usually from 57.7 µM), inactives show top-dose activity, negative = inhibition, usual class: inhibitors; 0.39% of 280,000 active; active = well fitted curve in the direction sought with a large enough effect; inconclusive = small, poorly fitted or top-dose-only effect, or another doubt; inactive = no such curve, though single readings can be large; an effect the other way counts as inactive or inconclusive; also: nearly all actives have a fitted effect of over 55% in size
Target sequence (P10636 561-689 P618L limits assumed): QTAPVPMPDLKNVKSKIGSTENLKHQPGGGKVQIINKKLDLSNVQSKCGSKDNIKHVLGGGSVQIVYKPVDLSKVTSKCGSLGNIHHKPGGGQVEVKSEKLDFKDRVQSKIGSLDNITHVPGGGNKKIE
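Quantitative HTS format: compounds meet 15 uM recombinant K18 P301L tau and Alexa 594-tau tracer in 100 mM sodium acetate pH 7; 20 uM heparin triggers fibrillization at 37 C over 6 hr; FP gives the signal.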
HPGD block – HPGD (human) dehydrogenase inhibition; AID 894; purified HPGD, NADH fluorescence kinetic, PGE2 substrate; 4.3% of 150,000 active; Potency, µM, without a hit: at the top dose activity change, negative = inhibition, hits mostly inhibitors; P15428
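NADH formation kinetics: reaction with 30 uM PGE2 and 1 mM NAD+ (final), 20 nM enzyme, Tris-HCl pH 8 with Tween 20, after 15 min compound preincubation at room temperature. Fluorescence change, last versus first of five reads.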
ALDH1A1 inh – blocks purified human ALDH1A1 activity; P00352; Purified ALDH1A1, NADH fluorescence, propionaldehyde substrate; Potency, µM (titrated, usually from 75.3 µM), for the others: top-dose activity, negative = inhibition, most hits filed as inhibitors; 7.3% of 220,000 active;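 also: plate controls were no enzyme wells and a reference inhibitor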
JMJD2E inh – JMJD2E (human) inhibition. B2RXH2. AID 2147. JMJD2E catalytic domain, FDH-coupled NADH fluorescence (FDH is formaldehyde dehydrogenase). 1.6% of 230,000 active. Potency, µM (highest dose often 57.1 µM), inactives show top-dose activity change, negative = inhibition, usual class: inhibitors;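 also: 0% = wells with enzyme and -100% = buffer wells without enzyme; nearly all actives have a fitted effect of over 50% in size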
Target sequence (B2RXH2 1-337 limits assumed): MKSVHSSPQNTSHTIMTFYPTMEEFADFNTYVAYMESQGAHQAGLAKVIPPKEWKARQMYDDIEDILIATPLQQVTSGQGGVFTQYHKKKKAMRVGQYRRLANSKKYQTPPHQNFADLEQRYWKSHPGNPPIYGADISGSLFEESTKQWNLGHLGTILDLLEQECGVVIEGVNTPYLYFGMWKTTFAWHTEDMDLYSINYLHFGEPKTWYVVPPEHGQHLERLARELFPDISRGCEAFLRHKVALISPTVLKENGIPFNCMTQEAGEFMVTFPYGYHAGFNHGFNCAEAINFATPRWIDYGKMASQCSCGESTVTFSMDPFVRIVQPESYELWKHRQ
Tau fibril ThT – tau fibrillization inhibition (ThT binding). 2.1% of 270,000 active. Potency, µM (doses to about 57.4 µM), for inactives: top-dose activity, negative = inhibition, most hits filed as inhibitors. recombinant tau K18 P301L (four-repeat tau fragment), heparin-induced fibrillization, ThT fluorescence. P10636. AID 1460; active = well fitted curve in the direction sought with a large enough effect; inconclusive = small, poorly fitted or top-dose-only effect, or another doubt; inactive = no such curve, though single readings can be large; an effect the other way counts as inactive or inconclusive; also: nearly all actives have a fitted effect of over 55% in size
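Recombinant human tau K18 fragment […] carrying P301L, 15 uM unlabeled plus 0.24 uM Alexa 594-labeled, was fibrillized with 20 uM heparin in 100 mM sodium acetate pH 7 for 6 hr at 37 C; 30 uM ThT fluorescence read after 1 hr.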
The depositor's hits bear a star; u = inconclusive; x = no result shown; [ ] = remark or other dose. In the library only some 9.9% were active in any assay of this set; here they are far more common. Unless noted, calls follow the shape of the dose curve; as a rule, active = well fitted inhibition curve with a large enough effect (not every such curve was filed as active); inconclusive = small, poorly fitted or top-dose-only effect, or another doubt; inactive = no such curve, though single readings can be large or run the other way. Unless noted, % is scaled to controls: 0 for no effect and ±100 for the full control effect; potency is read from the fitted curve at half-maximal effect.

SMILES	Tau fluor counter	Tau fibril FP	HPGD block	ALDH1A1 inh	JMJD2E inh	Tau fibril ThT
O=C(CN1CCN(c2ccccc2O)CC1)Nc1cc([N+](=O)[O-])ccc1Cl	u	3%	x	22µM*	-14%	u
CC(C)c1cc(C(=O)Nc2cc(Cl)ccc2O)no1	u	u	5.6µM*	3%	1%	-22%
CC(C)(C)SCCNC(=O)c1ccccc1	-6%	-6%	-17%	-2%	17%	-16%
O=C(Nc1ccc(-c2nnc3n2CCCCC3)cc1)c1ccco1	-3%	-2%	8.9µM*	u	8%	-3%
CCn1c(N)c(C(N)=O)sc1=S	3%	-2%	u	8.9µM*	-10%	-12%
Cc1ccc(N=Nc2c(=O)[nH]n3c(C)cc(C)nc23)cc1	-12%	-5%	-9%	-9%	-6%	20µM*
COc1cccc(CNC(=O)c2cc3c(s2)-c2c(C)cccc2OC3)c1	u	-15%	x	x	x	u
CCN(CC)S(=O)(=O)c1ccc(Cl)c(C(=O)NCc2ccccc2Cl)c1	-16%	6%	-6%	7.9µM*	-4%	u
CCN(C(=O)COC(=O)c1cccc(-n2cnnn2)c1)C1CCCCC1	-2%	-1%	x	-13%	0%	-2%
CC1CC(Nc2cccc(O)c2)=CC(=O)O1 (stereo unspecified)	-7%	-2%	-3%	-1%	8%	-13%
CCOC(=O)c1c(NC(=S)Nc2cccc(C)c2)sc2c1CC(C)(C)SC2	-5%	3%	u	4µM*	1%	1%
Cc1cc(C)c2c(N)c(S(=O)c3ccc(C(C)(C)C)cc3)sc2n1 (stereo unspecified)	u	u	-27%	u	u	25µM*
COc1ccc2nc(SCC(=O)Nc3ccc4c(c3)CCC4)[nH]c2c1	u	-2%	-10%	11µM*	-2%	u
O=C(OCc1nnc(-c2ccccc2)o1)C1CC(=O)N(Cc2ccco2)C1 (stereo unspecified)	-2%	-2%	x	15µM*	5%	u
Cc1ccc(CN(C)C(=O)c2cc(COc3ccc(F)cc3Cl)on2)o1	-28%	-5%	x	7.1µM*	-8%	u
CCOC(=O)c1ccc(NC(=O)CC2SC(=NC)N(C)C2=O)cc1 (stereo unspecified)	-12%	-1%	-9%	13µM*	-1%	-13%
COCCn1nnnc1C(c1ccccc1OC)N1CCN(c2ccccc2F)CC1 (stereo unspecified)	-5%	0%	3%	-15%	-6%	-9%
O=C(O)/C=C/C(=O)NCCCc1ccccc1	-1%	-3%	x	-5%	0%	-3%
CC1=CCC(/C=N\Nc2nnc3c(n2)[nH]c2ccccc23)CC1 (stereo unspecified)	-7%	1%	-4%	7%	-3%	u
Cc1nnc(SC(C)C(=O)Nc2ccc3c(c2)OCCO3)s1 (stereo unspecified)	-8%	10%	-17%	0%	1%	-10%
O=C(O)c1ccc(N[C@H](c2ccccc2)c2ccc3cccnc3c2O)cc1	x	x	u	4µM*	x	x
COc1ccc(NC(=O)COC(=O)Cn2nnc3ccccc32)cc1	-3%	-4%	x	-9%	10%	0%
COc1cccc(C(C(=O)NC2CCCC2)N(C(=O)c2ccco2)c2ccc(-n3cnnn3)c(C)c2)c1OC (stereo unspecified)	1%	6%	x	-2%	4%	0%
Cc1ccc(S(=O)(=O)N2CCc3ccccc3C2CN2C(=O)c3ccccc3C2=O)cc1 (stereo unspecified)	u	-14%	-13%	u	-5%	-7%
COc1ccc(/C=N/NC(=O)c2ccc3ccccc3c2)cc1OS(=O)(=O)c1ccc(NC(C)=O)cc1	u	13µM*	u	u	u	8%
SMILES	Tau fluor counter	Tau fibril FP	HPGD block	ALDH1A1 inh	JMJD2E inh	Tau fibril ThT
COc1ccc([N+](=O)[O-])cc1NC(=O)C(C)OC(=O)/C=C/c1ccco1 (stereo unspecified)	-12%	-1%	28µM*	u	3%	-8%
CCOc1cc(C2C(C(=O)OC)=C(C)NC3=C2C(=O)c2ccccc23)ccc1OC (stereo unspecified)	u	5%	x	x	x	u
CCCCNC(=O)c1ccc(CNc2c(N3CCC(C(=O)OCC)CC3)c(=O)c2=O)cc1	7%	7%	3.5µM*	u	0%	7%
N#C/C(=C1\C(=O)Nc2c(Cl)cc(Cl)cc21)c1nnc2n1CCCCC2	-25%	u	-23%	3.5µM*	u	16µM*
COc1cccc(N2CCN(c3ncnc4c3[nH]c3ccc(F)cc34)CC2C)c1 (stereo unspecified)	18µM*[quencher]	u	-17%	-6%	u	u
CCCCCCSc1nnc2[nH]c(=O)cc(N)n12	3%	6%	11µM*	3%	3%	7%
CC(=O)Nc1ccc(NC(=O)/C=C/c2ccccc2)cc1	-8%	3%	x	-9%	2%	-12%
CCCCC(=O)Nc1nc2ccc(C(=O)OC)cc2s1	-15%	-5%	x	-2%	-10%	-12%
COCCNC(=S)N(CCc1c(C)[nH]c2ccccc12)Cc1ccco1	u	u	x	2%	3%	-13%
CC(C)C(CC(=O)NCc1ccco1)c1ccco1 (stereo unspecified)	0%	-1%	14µM*	u	0%	-18%
Cc1ccc(CN2C(=O)CN(C3CCCCCC3)C(=O)C2c2ccc(F)cc2)cc1 (stereo unspecified)	-11%	5%	x	x	x	-14%
CC(C)[n+]1ccn(C2=C([O-])c3ccccc3C(=O)/C2=N\S(=O)(=O)c2ccccc2)c1	-10%	-10%	x	x	u	u
Cc1ccc(C(C#N)c2ccc3c(C(F)(F)F)cc(C(F)(F)F)nc3n2)cc1 (stereo unspecified)	u	7%	-9%	-9%	3%	u
S=C(NCc1ccco1)NCC(c1ccco1)N1CCCCC1 (stereo unspecified)	u	1%	x	-3%	4%	u
CCOc1cc(-c2nc3ccccc3s2)ccc1O	20µM*[quencher]	5%	x	x	u	u
CN1CCN(S(=O)(=O)c2ccc(NC(=O)COc3ccccc3Cl)cc2)CC1	-4%	0%	x	3.2µM*	9%	-1%
N#C/C(=N\Nc1ccc(Cl)cc1)C(=O)c1ccsc1	u	3%	x	-3%	1%	5µM*
Cc1ccc(N2C(=O)CC(Sc3cccs3)C2=O)cc1 (stereo unspecified)	-12%	-12%	x	2.2µM*	-1%	u
CCCCN(C)C(=O)Cn1cnc2sc(C)c(S(=O)(=O)N3CCC(C)CC3)c2c1=O	-14%	u	x	x	x	-1%
Cn1cccc1C(=O)N1CCC[C@@]2(CCN(C(=O)Nc3cccc(C#N)c3)C2)C1	x	x	-12%	-12%	x	x
CN(C)C=O	x	x	0%	15%	x	x

High-throughput results as filed in PubChem.
